# In the supplement of paper PMC4840960:
# Counter-ions that a name gives are not always drawn. ± gives the standard deviation of the averaged measurements.
# Tested on: E18 rat cortical neuron-glia co-culture
# Test: fiber score / MBP score (myelination specific beyond OL differentiation) (ratio); higher = more myelination-specific MBP alignment
# Conditions: 1 µM; treatment time: 8 days (DIV5-DIV13)
# How it was run: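 Reported values are fiber score (continuous MBP fiber length per Olig2+ nucleus) divided by MBP score (thresholded MBP area × intensity per Olig2+ nucleus). They come from primary E18 rat cortical co-cultures treated with library compounds at 1 or 5 µM in myelination medium from DIV5 to DIV13, then fixed in 4 % paraformaldehyde, immunostained for MBP and Olig2 with DAPI, and analysed over four 10X fields per well in duplicate wells.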
row,SMILES,fiber score / MBP score
1,CC1(C)O[C@@H]2C[C@H]3[C@@H]4CCC5=CC(=O)C=C[C@]5(C)[C@@]4(F)[C@@H](O)C[C@]3(C)[C@]2(C(=O)CO)O1 [Azmacort],0.687
2,CC[C@H]1OC(=O)[C@H](C)[C@@H](O[C@H]2C[C@@](C)(OC)[C@@H](O)[C@H](C)O2)[C@H](C)[C@@H](O[C@@H]2O[C@H](C)C[C@H](N(C)C)[C@H]2O)[C@](C)(O)C[C@@H](C)C(=O)[C@H](C)[C@@H](O)[C@]1(C)O [Erythromycin],0.767
3,COC(=O)Nc1nc2cc(C(=O)c3ccc(F)cc3)ccc2[nH]1 [Flubendazole],0.494
4,C=C(CC)C(=O)c1ccc(OCC(=O)O)c(Cl)c1Cl [Ethacrynic Acid],2.03
5,CCCCCNC(=N)N/N=C/c1c[nH]c2ccc(OC)cc12 [Tegaserod],0.56
6,CS(=O)(=O)c1ccc(-c2cc(Br)sc2-c2ccc(F)cc2)cc1,0.92
7,O=c1c(-c2ccccc2)c1-c1ccccc1 [Diphenylcyclopropenone],0.809
8,OCCN1CCN(CCCN2c3ccccc3Sc3ccc(C(F)(F)F)cc32)CC1 [Fluphenazine],0.784
9,CCOC(=O)C1=C(COCCN)NC(C)=C(C(=O)OC)C1c1ccccc1Cl (centres undefined) [Amlodipine],0.613
10,CC(C)c1ccc2c(c1)c(SC(C)(C)C)c(CC(C)(C)C(=O)O)n2Cc1ccc(Cl)cc1,1.1
11,CCCCc1nc(Cl)c(CO)n1Cc1ccc(-c2ccccc2-c2nnn[nH]2)cc1 [Losartan],0.8
12,CC=CC(=O)N(CC)c1ccccc1C [Crotamiton],0.609
13,Cc1cccc(CN2CCN(C(c3ccccc3)c3ccc(Cl)cc3)CC2)c1 (centres undefined) [Meclizine],0.439
14,CC[C@H]1OC(=O)[C@H](C)C(=O)[C@H](C)[C@@H](O[C@@H]2O[C@H](C)C[C@H](N(C)C)[C@H]2O)[C@](C)(OC)C[C@@H](C)C(=O)[C@H](C)[C@H]2N(CCCCn3cnc(-c4cccnc4)c3)C(=O)O[C@]12C [Telithromycin],0.819
15,CN(C)CCOc1ccc(/C(=C(/CCCl)c2ccccc2)c2ccccc2)cc1 [Toremifene],0.889
16,OCCN1CCN(CCCN2c3ccccc3Sc3ccc(Cl)cc32)CC1 [Perphenazine],0.338
17,Oc1c(Cl)cc(Cl)c2cccnc12 [Chloroxine],2.26

row,SMILES,fiber score / MBP score
1,CCN(CC)CCOc1ccc(C(=C(Cl)c2ccccc2)c2ccccc2)cc1 [Clomiphene],0.64
2,Cc1c(C(=O)NN2CCCCC2)nn(-c2ccc(Cl)cc2Cl)c1-c1ccc(I)cc1,0.94
3,CC(C)(O)c1ccccc1CC[C@@H](SCC1(CC(=O)O)CC1)c1cccc(/C=C/c2ccc3ccc(Cl)cc3n2)c1 [Montelukast],0.64
4,CC(C)(C)NC(=O)[C@@H]1C[C@@H]2CCCC[C@@H]2CN1C[C@@H](O)[C@H](Cc1ccccc1)NC(=O)[C@H](CC(N)=O)NC(=O)c1ccc2ccccc2n1 [Saquinavir],0.889
5,CN(CCOc1ccc(CC2SC(=O)NC2=O)cc1)c1ccccn1 (centres undefined) [Rosiglitazone maleate],0.752 ± 0.037
6,CSc1ccc2c(c1)N(CCC1CCCCN1C)c1ccccc1S2 (centres undefined) [Thioridazine],0.479
7,CC#C[C@]1(O)CC[C@H]2[C@@H]3CCC4=CC(=O)CCC4=C3[C@@H](c3ccc(N(C)C)cc3)C[C@@]21C [Mifepristone],0.755
8,O=C1CCc2ccc(OCCCCN3CCN(c4cccc(Cl)c4Cl)CC3)cc2N1 [Aripiprazole],0.301
9,CNCCC(Oc1ccc(C(F)(F)F)cc1)c1ccccc1 (centres undefined) [Fluoxetine hydrochloride],0.807
10,C[C@@H]1C[C@H]2[C@@H]3CCC4=CC(=O)C=C[C@]4(C)[C@@]3(F)[C@@H](O)C[C@]2(C)[C@@]1(O)C(=O)CO [Dexamethasone],0.824
11,Cc1ccc(O)c([C@H](CCN(C(C)C)C(C)C)c2ccccc2)c1 [Tolterodine],0.747
12,CC/C(=C(\c1ccccc1)c1ccc(OCCN(C)C)cc1)c1ccccc1 [Tamoxifen],0.507
13,Clc1ccc(CO/N=C(\Cn2ccnc2)c2ccc(Cl)cc2Cl)c(Cl)c1 [Oxiconazole],0.501
14,C[C@@H]1CN(CCCn2c3ccccc3c3ccccc32)C[C@H](C)N1 [Rimcazole],0.507
15,O=c1c(O[C@@H]2O[C@H](CO)[C@H](O)[C@H](O)[C@H]2O)c(-c2ccc(O)c(O)c2)oc2cc(O)cc(O)c12 [Hyperoside],0.853
16,COC(=O)C1=C(C)NC(C)=C(C(=O)OCC(C)C)C1c1ccccc1[N+](=O)[O-] (centres undefined) [Nisoldipine],0.773
17,Nc1nc(O)c2ncn(CCC(CO)CO)c2n1 [Penciclovir],0.784

# Tested on: E18 rat cortical neuron-glia co-culture
# Test: myelination (MBP fiber length per Olig2+ nucleus), % of 1 µM DAPT response (DMSO = 0) (% of DAPT); higher = more myelination, active = 50 or more
# Conditions: 1 µM; treatment time: 8 days (DIV5-DIV13)
# How it was run: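 Rat cortical co-cultures from E18 tissue were dissociated with papain and plated at 20,000 cells/well on 96-well plates coated with poly-d-lysine/laminin. From DIV5 to DIV13, library compounds were added at 1 or 5 µM in myelination medium. After fixation in 4 % paraformaldehyde, cultures were immunostained for MBP and Olig2 and counterstained with DAPI, and four 10X fields were analysed in each of duplicate wells. The myelination value is the length of continuous straight MBP fibers per Olig2+ nucleus, normalised so that 0.1 % DMSO is 0 and a 1 µM positive control is 100.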
row,SMILES,myelination
1,CC1(C)O[C@@H]2C[C@H]3[C@@H]4CCC5=CC(=O)C=C[C@]5(C)[C@@]4(F)[C@@H](O)C[C@]3(C)[C@]2(C(=O)CO)O1 [Azmacort],-5.49 (inactive)
2,CC[C@H]1OC(=O)[C@H](C)[C@@H](O[C@H]2C[C@@](C)(OC)[C@@H](O)[C@H](C)O2)[C@H](C)[C@@H](O[C@@H]2O[C@H](C)C[C@H](N(C)C)[C@H]2O)[C@](C)(O)C[C@@H](C)C(=O)[C@H](C)[C@@H](O)[C@]1(C)O [Erythromycin],-11.1 (inactive)
3,COC(=O)Nc1nc2cc(C(=O)c3ccc(F)cc3)ccc2[nH]1 [Flubendazole],-24 (inactive)
4,C=C(CC)C(=O)c1ccc(OCC(=O)O)c(Cl)c1Cl [Ethacrynic Acid],32.2 (inactive)
5,CCCCCNC(=N)N/N=C/c1c[nH]c2ccc(OC)cc12 [Tegaserod],-17.1 (inactive)
6,CS(=O)(=O)c1ccc(-c2cc(Br)sc2-c2ccc(F)cc2)cc1,8.65 (inactive)
7,O=c1c(-c2ccccc2)c1-c1ccccc1 [Diphenylcyclopropenone],-43.4 (inactive)
8,OCCN1CCN(CCCN2c3ccccc3Sc3ccc(C(F)(F)F)cc32)CC1 [Fluphenazine],3 (inactive)
9,CCOC(=O)C1=C(COCCN)NC(C)=C(C(=O)OC)C1c1ccccc1Cl (centres undefined) [Amlodipine],-4.57 (inactive)
10,CC(C)c1ccc2c(c1)c(SC(C)(C)C)c(CC(C)(C)C(=O)O)n2Cc1ccc(Cl)cc1,-5.83 (inactive)
11,CCCCc1nc(Cl)c(CO)n1Cc1ccc(-c2ccccc2-c2nnn[nH]2)cc1 [Losartan],-14.1 (inactive)
12,CC=CC(=O)N(CC)c1ccccc1C [Crotamiton],-16.8 (inactive)
13,Cc1cccc(CN2CCN(C(c3ccccc3)c3ccc(Cl)cc3)CC2)c1 (centres undefined) [Meclizine],-29.8 (inactive)
14,CC[C@H]1OC(=O)[C@H](C)C(=O)[C@H](C)[C@@H](O[C@@H]2O[C@H](C)C[C@H](N(C)C)[C@H]2O)[C@](C)(OC)C[C@@H](C)C(=O)[C@H](C)[C@H]2N(CCCCn3cnc(-c4cccnc4)c3)C(=O)O[C@]12C [Telithromycin],-3.78 (inactive)
15,CN(C)CCOc1ccc(/C(=C(/CCCl)c2ccccc2)c2ccccc2)cc1 [Toremifene],3.19 (inactive)
16,OCCN1CCN(CCCN2c3ccccc3Sc3ccc(Cl)cc32)CC1 [Perphenazine],-21.7 (inactive)
17,Oc1c(Cl)cc(Cl)c2cccnc12 [Chloroxine],-4.18 (inactive)
18,COc1cccc2c1C(=O)c1c(O)c3c(c(O)c1C2=O)C[C@@](O)(C(=O)CO)C[C@@H]3O[C@H]1C[C@H](N)[C@H](O)[C@H](C)O1 [Adriamycin],< -51.2 (inactive)
19,CCN(CC)CCOc1ccc(C(=C(Cl)c2ccccc2)c2ccccc2)cc1 [Clomiphene],-33.9 (inactive)
20,Cc1c(C(=O)NN2CCCCC2)nn(-c2ccc(Cl)cc2Cl)c1-c1ccc(I)cc1,17.6 (inactive)
21,CC(C)(O)c1ccccc1CC[C@@H](SCC1(CC(=O)O)CC1)c1cccc(/C=C/c2ccc3ccc(Cl)cc3n2)c1 [Montelukast],-10.2 (inactive)
22,CC(C)(C)NC(=O)[C@@H]1C[C@@H]2CCCC[C@@H]2CN1C[C@@H](O)[C@H](Cc1ccccc1)NC(=O)[C@H](CC(N)=O)NC(=O)c1ccc2ccccc2n1 [Saquinavir],3.19 (inactive)
23,CN(CCOc1ccc(CC2SC(=O)NC2=O)cc1)c1ccccn1 (centres undefined) [Rosiglitazone maleate],-26.2 (inactive)
24,Cc1c2oc3c(C)ccc(C(=O)N[C@@H]4C(=O)N[C@H](C(C)C)C(=O)N5CCC[C@H]5C(=O)N(C)CC(=O)N(C)[C@@H](C(C)C)C(=O)O[C@@H]4C)c3nc-2c(C(=O)N[C@@H]2C(=O)N[C@H](C(C)C)C(=O)N3CCC[C@H]3C(=O)N(C)CC(=O)N(C)[C@@H](C(C)C)C(=O)O[C@@H]2C)c(N)c1=O [Dactinomycin],< -33.5 (inactive)
25,CSc1ccc2c(c1)N(CCC1CCCCN1C)c1ccccc1S2 (centres undefined) [Thioridazine],-11.4 (inactive)
26,CC#C[C@]1(O)CC[C@H]2[C@@H]3CCC4=CC(=O)CCC4=C3[C@@H](c3ccc(N(C)C)cc3)C[C@@]21C [Mifepristone],-23 (inactive)
27,O=C1CCc2ccc(OCCCCN3CCN(c4cccc(Cl)c4Cl)CC3)cc2N1 [Aripiprazole],-54.9 (inactive)
28,CN1[C@@H]2CC[C@H]1C[C@@H](OC(c1ccccc1)c1ccccc1)C2 [Benzatropine],< -84.9 (inactive)
29,CNCCC(Oc1ccc(C(F)(F)F)cc1)c1ccccc1 (centres undefined) [Fluoxetine hydrochloride],-1.16 (inactive)
30,C[C@@H]1C[C@H]2[C@@H]3CCC4=CC(=O)C=C[C@]4(C)[C@@]3(F)[C@@H](O)C[C@]2(C)[C@@]1(O)C(=O)CO [Dexamethasone],-36.6 (inactive)
